Screening results as filed in PubChem BioAssay.
Shown are actives, neighbours in structure and some others; about 3% of the full set was active somewhere.
ERK AVP block = qHTS Assay for Inhibitors of the ERK Signaling Pathway using a Homogeneous Screening Assay. Potency, µM (doses to about 57.5 µM), without a hit: at the top dose activity, negative = inhibition, most hits filed as inhibitors. hit rate 0.99% among 72,000. HEK293-V1b, vasopressin-stimulated pERK AlphaScreen. AID 995, 2007; also: potency is read from the fitted curve at half-maximal effect; % is scaled to controls: 0 for no effect and ±100 for the full control effect; nearly all actives have a fitted effect of over 55% in size
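Phosphorylated ERK1/2 detected via AlphaScreen bead proximity in lysates of V1b-expressing HEK293 cells given 25 nM vasopressin for 5 min after 30 min compound exposure (37 °C). AC50 from Hill equation; basal DMSO 0%, vasopressin 100%.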
GFP derepression = qHTS Assay for Epigenetic Modulators; mouse C127i GFP locus derepression, cytometry, 30 h; Potency, µM (top dose mostly 46.1 µM), for inactives: at the highest dose GFP derepression (activation); hit rate 0.09% among 68,000; AID 597, 2007; also: % of control where 0% means no effect
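Murine C127i mammary cells carrying a silenced, stably integrated CMV-driven GFP reporter were treated with compound for 30 hours at 37 C. After PBS washes, GFP-positive cells were counted by laser-scanning microplate cytometry.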
Ub-GFP proteasome = Ubiquitin-GFP Assay; Ubiquitin-GFP reporter cells, proteasome inhibition, GFP fluorescence; response scale: untreated = 0%, 10 µM MG-132 = 100%; Potency, µM (series often up to 45.9 µM), without a hit: at the highest dose activation (GFP accumulation), most hits filed as activators; 67,000 tested, under 10 active; AID 526, 2006; active = well fitted activation curve with a large enough effect, not every such curve was filed as active; inconclusive = small, poorly fitted or top-dose-only effect, or another doubt; inactive = no such curve, though single readings can be large or run the other way; also: potency is read from the fitted curve at half-maximal effect
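GFP accumulation read-out: laser plate cytometry counting ubiquitin(G76V)-GFP-expressing U2OS cells after 4 hr compound exposure at 37 °C. Titrations spanned 46 uM to 2.9 nM; 0% = basal, 100% = 10 uM MG-132; concentration-response curves fitted.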
Hsp90 Hop PPI = qHTS Assay for Disrupters of an Hsp90 Co-Chaperone Interaction; hit rate 0.44% among 71,000; AlphaScreen TPR2A-His6 binding biotin-Hsp90 C-terminal peptide; Potency, µM (top dose mostly 57 µM), for the others: at the highest dose activity change, negative = inhibition; AID 595, 2007; active = well fitted curve in either direction with a large enough effect; inconclusive = small, poorly fitted or top-dose-only effect, or another doubt; also: potency is read from the fitted curve at half-maximal effect; % is scaled to controls: 0 for no effect and ±100 for the full control effect
Tau filament bind = qHTS Assay for Tau Filament Binding. recombinant tau filaments, thioflavin S fluorescence, 15 h; filaments grown with octadecylsulfate alongside compound. Potency, µM (top dose mostly 57.1 µM), for inactives: at the highest dose activity change, negative = inhibition. hit rate 2% among 71,000;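 also: potency is read from the fitted curve at half-maximal effect; % is scaled to controls: 0 for no effect and ±100 for the full control effect; actives lower thioflavin S fluorescence by blocking filaments or displacing dye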
Target sequence (P10636 whole entry, looked up): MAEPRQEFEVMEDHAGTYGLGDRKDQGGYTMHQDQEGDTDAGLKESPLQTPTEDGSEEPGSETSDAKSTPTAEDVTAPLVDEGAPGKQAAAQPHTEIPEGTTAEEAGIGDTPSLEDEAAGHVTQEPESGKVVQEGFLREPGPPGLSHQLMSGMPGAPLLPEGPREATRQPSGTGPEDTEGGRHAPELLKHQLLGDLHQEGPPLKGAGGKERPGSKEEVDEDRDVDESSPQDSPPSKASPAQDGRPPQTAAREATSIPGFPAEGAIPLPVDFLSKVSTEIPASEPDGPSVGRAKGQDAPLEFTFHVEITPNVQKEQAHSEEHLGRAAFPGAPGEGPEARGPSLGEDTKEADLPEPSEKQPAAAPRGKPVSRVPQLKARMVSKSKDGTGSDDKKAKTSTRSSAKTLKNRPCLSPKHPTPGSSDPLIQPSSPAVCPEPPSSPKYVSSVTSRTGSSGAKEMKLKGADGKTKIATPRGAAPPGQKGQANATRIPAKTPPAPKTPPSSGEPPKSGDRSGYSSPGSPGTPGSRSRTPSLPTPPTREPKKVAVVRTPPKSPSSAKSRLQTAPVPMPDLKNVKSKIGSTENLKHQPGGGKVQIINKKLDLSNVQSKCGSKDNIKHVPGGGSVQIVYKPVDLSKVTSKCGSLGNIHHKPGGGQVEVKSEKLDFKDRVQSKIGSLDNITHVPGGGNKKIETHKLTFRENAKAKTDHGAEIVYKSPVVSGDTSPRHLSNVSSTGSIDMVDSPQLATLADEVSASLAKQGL
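Assay mix: 1 uM His-tagged tau, 30 uM sodium octadecylsulfate, thioflavine S dye in HEPES/NaCl/DTT buffer. Compound is added prior to the inducer. Fluorescence after 15 h at 37 C.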
HBB splice mod = qHTS Assay for Modulators of Hemoglobin Beta Chain Splicing; HBB splicing reporter cell assay, activation; EGFP reporter with mutant IVS2-654 intron; response scale: normalised to 500 nM splice-correcting PNA; Potency, µM (highest dose often 46.1 µM), for the others: at the top dose activation, most hits filed as activators; hit rate 0.06% among 65,000; AID 925, 2007; also: potency is read from the fitted curve at half-maximal effect; 0% is about no effect
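Compounds were applied for 2 days to HeLa EGFP-654 cells, 500/well in Optimem with 2% FCS. The reporter's EGFP is disrupted by mis-splicing of beta-globin intron IVS2-654. Readout: summed well GFP fluorescence from 488 nm laser scanning; reference was 500 nM antisense […] 654 PNA.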
* = called active by the depositor; ? = inconclusive; / = no result shown; ! = not active in a repeat; [ ] = dose if it differs, or a comment. Unless noted, calls follow the shape of the dose curve; as a rule, active = well fitted curve in the direction sought with a large enough effect; inconclusive = small, poorly fitted or top-dose-only effect, or another doubt; inactive = no such curve, though single readings can be large; an effect the other way counts as inactive or inconclusive.

SMILES | ERK AVP block | GFP derepression | Ub-GFP proteasome | Hsp90 Hop PPI | Tau filament bind | HBB splice mod
NC[C@@H]1O[C@H](C23CC4CC(CC(C4)C2)C3)Cc2c1ccc(O)c2O | ? | 0% | -3% | ? | 32µM*! | 0%
CCOc1ccc(C2c3c(oc4cc(C)c(C)cc4c3=O)C(=O)N2CCCN2CCOCC2)cc1 (stereo unspecified) | / | / | 6% | -5% | 16µM* | 0%
O=C(COc1ncnc2ccc(Br)cc12)Nc1ccc(N2CCOCC2)cc1 | 0% | 0% | -1% | -8% | -16% | -2%[57.5 µM]
O=C(c1ccccc1C(=O)N1CCN(c2ccccc2)CC1)N1CCN(c2ccccc2)CC1 | -25% | 2% | 9% | -17% | 484% | -1%
O=C1OCC2=C1C(c1ccc3c(c1)OCO3)Sc1ccccc1N2 (stereo unspecified) | 20µM* | -3% | 0% | -5% | -6% | -1%
O[C@H](CN1CCN(c2cccc(Cl)c2)CC1)C(c1ccccc1)c1ccccc1 | -6% | 0% | 0% | 9% | 40µM*! | 1%
Fc1c(F)c(F)c(CSc2nc3ccccc3[nH]2)c(F)c1F | ? | 4% | 9% | 4µM* | -13% | 1%
C=CCn1cnc2c(c1=O)c1nc3ccccc3nc1n2-c1ccccc1 | 3% | -1% | 0% | 0% | -11% | 0%[57.5 µM]
O=C(c1cc(-c2ccc(O)cc2)on1)N1CCc2ccccc2C1 | 32µM* | -3% | 18% | -4% | -9% | -1%
COc1cccc(NC(=O)CSc2nnc(-c3cc(-c4ccccn4)nc4ccccc34)o2)c1 | -9% | -1% | -2% | -8% | 25µM* | 1%
Oc1ccc(N=Cc2ccc(O)c(O)c2)cc1 | ? | 8% | -2% | -29% | 6.3µM* | -6%
CCc1ccccc1O | -6% | / | / | -3% | -8% | 1%
COc1ccc(-c2csc(NCc3ccco3)n2)cc1C | ? | -4% | -3% | -23% | 13µM* | -2%
Oc1ccccc1-c1cc(C(F)(F)C(F)F)[nH]n1 | ? | -4% | 12%[9.17 µM] | -8%[11 µM] | -7%[11.4 µM] | -3%[0.0738 µM]
CC1=C(C(=O)Nc2ccccc2)C(c2ccc(C)o2)n2c(s/c(=C\c3ccco3)c2=O)=N1 (stereo unspecified) | -1% | 0% | 11% | -17% | 2.5µM* | -1%[1.84 µM]
Fc1ccc(-c2cc(C(F)(F)F)nc(N3CCCCC3)n2)cc1 | 47% | 0% | 1% | ? | -5% | -1%
COc1ccc(C2c3c(oc4ccccc4c3=O)C(=O)N2c2ccc(C)cn2)cc1OC (stereo unspecified) | -20% | 0% | 9% | -9% | 6.3µM* | -1%
CCOc1ccc(NC(C)=O)cc1 | -10% | -1%[20.6 µM] | 6%[20.5 µM] | -5% | 7% | 1%
O=S1(=O)C=C(Sc2nc3cc(Cl)ccc3o2)c2ccccc21 | 10µM* | 1% | 6% | ? | -1% | 3%
COc1ccc(-c2cc(C(=O)NCc3cccs3)no2)cc1OC | -21% | -5% | 0% | -1% | 481% | 0%
CN(C)c1ccc(-c2cncnc2NCc2cccs2)cc1 | ? | 2%[9.22 µM] | -4% | -28% | -12% | 0%
O=C1C=C[C@@H](O)[C@H]2[C@@H]3C(=O)N(Cc4ccccc4)C(=O)[C@@H]3CC[C@H]12 | 39%[11.5 µM] | / | / | / | / | 2%[9.22 µM]
c1ccc(-c2csc(N3CCN(c4ccccn4)CC3)n2)cc1 | 16µM* | 0% | -13% | 2% | 26% | 1%
